Source: PubChem BioAssay AID1159580 (chemical genetic matrix, 2015)
Where “and” joins values, the source holds several entries; their conditions need not be identical. Identical values can stand only once. The campaign covered roughly 5,500 compounds. About 2,000 (36%) were called active. Inconclusive results (about 18%) are left out. Cut-off read from the data, not from the text of the source: active = normalized growth mostly below about 0.91 (no sharp cut-off); inconclusive = no clear call, values can overlap the other calls; inactive = mostly above about 0.92. Some of the results follow.

Assay: chemical genetic growth profiling, strain panel (AID 1159580);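 note: tested at 20 µM; growth read once vehicle control cultures reached saturation at 30 °C; 1 = growth at the plate median or of vehicle wells; lower values mean less growth of the strain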
Details: S. cerevisiae deletion strains, growth OD

Measured: normalized growth

CCn1cc(C(=O)O)c(=O)c2cnc(N3CCNCC3)nc21
inactive: locus YAL021C, strain ccr4, hits give low values 1.02 | locus YAL026C, strain drs2, hits give low values 1.03 | locus YAL030W, strain snc1, hits give low values 1.03 | locus YBL061C, strain skt5, hits give low values 1.04 | locus YBR009C, strain hhf1, hits give low values 1.02 | locus YBR021W, strain FUR4, hits give low values 0.997 | locus YBR023C, strain chs3, hits give low values 1.03 | locus YBR171W, strain sec66, hits give low values 1.04 | locus YBR229C, strain ROT2, hits give low values 0.98 | locus YBR231C, strain swc5, hits give low values 0.998 | locus YBR279W, strain paf1, hits give low values 1.01 | locus YCL011C, strain gbp2, hits give low values 1.04 | locus YCL016C, strain dcc1, hits give low values 1.01 | locus YCL029C, strain bik1, hits give low values 0.987 | locus YCL069W, strain vba3, hits give low values 1.02 | locus YCR088W, strain abp1, hits give low values 1.02 | locus YDL005C, strain med2, hits give low values 1 | locus YDL035C, strain GPR1, hits give low values 1.01 | locus YDL040C, strain nat1, hits give low values 1 | locus YDL074C, strain BRE1, hits give low values 1.06 | locus YDL101C, strain DUN1, hits give low values 0.994 | locus YDL134C, strain PPH21, hits give low values 0.986 | locus YDL185W, strain tfp1, hits give low values 0.985 | locus YDL192W, strain arf1, hits give low values 0.985 | locus YDR001C, strain nth1, hits give low values 1.01 | locus YDR069C, strain doa4, hits give low values 1.02 | locus YDR101C, strain arx1, hits give low values 1.01 | locus YDR137W, strain rgp1, hits give low values 1 | locus YDR159W, strain sac3, hits give low values 0.945 | locus YDR162C, strain NBP2, hits give low values 0.992 | locus YDR195W, strain ref2 0.975 | locus YDR297W, strain sur2, hits give low values 1 | locus YDR318W, strain mcm21, hits give low values 1.01 | locus YDR334W, strain swr1, hits give low values 1.02 | locus YDR335W, strain msn5, hits give low values 1.01 | locus YDR388W, hits give low values 0.993 | locus YDR392W, strain spt3, hits give low values 0.959 | locus YDR502C, strain sam2, hits give low values 1 | locus YEL003W, strain gim4, hits give low values 1.02 | locus YEL037C, strain rad23, hits give low values 1.01 | locus YEL061C, strain CIN8 (second series), hits give low values 1 | locus YEL061C, strain CIN8, hits give low values 0.995 | locus YER015W, strain faa2, hits give low values 1.02 | locus YER016W, strain bim1, hits give low values 1.02 | locus YER110C, hits give low values 0.987 | locus YER111C, strain swi4, hits give low values 1.02 | locus YER155C, strain BEM2 (second series), hits give low values 0.981 | locus YER155C, strain BEM2, hits give low values 0.983 | locus YER167W, strain BCK2, hits give low values 0.987 | locus YFR010W, strain ubp6, hits give low values 1 | locus YGL078C, strain dbp3, hits give low values 1 | locus YGL086W, strain mad1, hits give low values 1.01 | locus YGL167C, strain pmr1, hits give low values 1.01 | locus YGL173C, strain kem1, hits give low values 1 | locus YGL227W, strain vid30, hits give low values 1.01 | locus YGL240W, strain doc1, hits give low values 0.988 | locus YGL248W, strain PDE1, hits give low values 1 | locus YGL253W, strain hxk2, hits give low values 1.04 | locus YGR078C, strain PAC10, hits give low values 1.05 | locus YGR135W, strain pre9, hits give low values 0.963 | locus YGR252W, strain gcn5, hits give low values 1 | locus YHR013C, strain ard1, hits give low values 1.04 | locus YHR027C, strain rpn1, hits give low values 1.01 | locus YHR030C, strain SLT2, hits give low values 0.983 and 1.06 | locus YHR079C, strain IRE1 (second series), hits give low values 0.992 | locus YHR079C, strain IRE1, hits give low values 1.03 | locus YHR094C, strain hxt1, hits give low values 0.984 | locus YHR129C, strain ARP1, hits give low values 0.986 | locus YHR142W, strain chs7, hits give low values 1.04 | locus YHR200W, strain rpn10, hits give low values 0.988 | locus YIL066C, strain RNR3, hits give low values 1.01 | locus YIL073C, strain SPO22, hits give low values 0.961 | locus YIL125W, strain kgd1, hits give low values 0.993 | locus YIR030C, strain dcg1, hits give low values 0.986 | locus YJL092W, strain hpr5, hits give low values 1.02 | locus YJL095W, strain BCK1 (second series), hits give low values 1 | locus YJL095W, strain BCK1, hits give low values 1.03 and 1.04 | locus YJL115W, strain asf1, hits give low values 1 | locus YJL129C, strain trk1, hits give low values 1.04 | locus YJL134W, strain LCB3, hits give low values 0.983 | locus YJL154C, strain vps35, hits give low values 1.03 | locus YJL164C, strain tpk1, hits give low values 1.05 | locus YJL166W, strain qcr8, hits give low values 1.02 | locus YJL168C, strain set2, hits give low values 0.99 | locus YJL187C, strain SWE1 (second series), hits give low values 1.02 | locus YJL187C, strain SWE1, hits give low values 1.02 | locus YJR043C, strain POL32, hits give low values 1 | locus YJR066W, strain TOR1, hits give low values 1
